The values below come from PubChem BioAssay (NCI).

Assay in all cases: NCI-60 one-dose screen, 48 h (100 = growth as untreated, 0 = no growth, -100 = all killed)
What all share (details): 10 µM unless noted

The test system of test [1] is NCI-H23 lung.
The subject of test [2] is NCI-H226 lung.
The test system of test [3] is NCI-H322M lung.
Test [4] deals with HOP-62 NSCLC.
Test [5] has as its system NCI-H460 lung.
Test [6] concerns HOP-92 NSCLC.
Test [7] has as its system NCI-H522 lung.
In test [8] the test system is A549/ATCC NSCLC.
The subject of test [9] is COLO 205 colon.
Test [10] concerns DU-145 prostate.
In test [11] the test system is K-562 leukemia.
The subject of test [12] is MALME-3M melanoma.
Test [13] relates to MDA-MB-231 breast.
In test [14] the test system is SF-268 CNS.
The test system of test [15] is SF-295 CNS.
Test [16] concerns SF-539 CNS.
The subject of test [17] is UACC-257 melanoma.
For test [18], the system named is M14 melanoma.
For test [19], the system named is 786-0 renal.
In test [20] the test system is RXF 393 renal.

The panel holds about 83,000 compounds, 20% with a hit somewhere; the sample as a whole holds those more often.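 Method: cells in 96-well plates; compound added at one concentration; 48 h incubation; percent growth measured; values under 10 scored active.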 A number with no mark means an inactive call. Calls of active or inactive are those of the source.

Regarding `O=C1c2ccccc2C(=O)c2c(NCCN=Cc3c(O)ccc4ccccc34)cccc21`, the growth in [1] was 92.9%; in [2], 91.7%; in test [3] it was 91.4%; in test [4] it was 47%; in test [5] it was 88.7%; in test [6], 37.9%. Moreover, the growth in test [7] is 84.7%; in [8] it was 19.9%; in test [9] it was 85.3%; in [10], 51.7%; in test [11] it was 77.7%; in test [12], 113%. The growth in [13] was 84.4%; in [14], 82.3%; in test [15] it was 65.1%; in test [16], 91.4%; in test [17], -5.35% (active); in test [18] it was 65.8%.

As for `O=C1OC(c2ccc(-c3ccccc3)cc2)=C/C1=C/C=C/c1ccccc1`, the growth is 100% in [1]; 82.3% in [2]; 92.5% in [3]; 97.1% in test [4]; 103% in test [5]; 68.7% in test [6]. For the same compound, the growth in test [7] was 95.1%; in test [8] it was 9.59% (active); in [9], 120%; in test [10], 111%; in test [11], 96%; in test [12] it was 104%. Moreover, the growth is 105% in [13]; 90.5% in [14]; 65.6% in test [15]; 105% in test [16]; -13.8% (active) in test [17]; 112% in test [18].

Regarding `c1ccc2c(c1)Oc1cccnc1-n1nccc1-2`, the growth in test [1] is 97.8%; in test [2], 77.3%; in [3], 102%; in test [4], 104%; in test [5], 103%; in test [6], 90%. The growth in test [7] is 99.7%; in [8] it was 99.6%; in [19], 103%; in test [10], 110%; in test [11] it was 104%; in test [12] it was 103%. Also, the growth in test [13] was 93.5%; in test [20], 107%; in test [14], 102%; in [15], 108%; in test [16], 106%; in test [17] it was 102%. In addition, the growth in test [18] is 101%.

Turning to `COc1ccc(-c2nn(-c3ccc(NC(=O)c4cc(Cl)cc(Cl)c4)cc3)cc2-c2ccncc2)cc1Cl`, the growth in test [1] is 83.7%; in [2], 98.4%; in test [3] it was 88.6%; in test [4], 59.9%; in test [5], 38.3%; in test [6], 84.6%. Also, the growth in [7] is 87.6%; in [8], 53.1%; in [19], 3.68% (active); in [10], 76.6%; in test [11] it was 12%; in [12], 89.9%. The growth is 25.1% in test [13]; -66.8% (active) in test [20]; 63.5% in [14]; -28.5% (active) in test [15]; 47.8% in test [16]; 85% in test [17]. The growth in test [18] was 42.9%.

Take `O=C(c1ccccc1)[C@H]1[C@@H]2CCCN2[C@]2(C(=O)Nc3ccc(F)cc32)[C@]12C(=O)Nc1ccccc12`: the growth was 93.3% in test [1]; 79.3% in test [2]; 97% in test [3]; 86.8% in test [4]; 93.6% in [5]; 54.9% in [6]. The growth was 73.5% in test [7]; 75.2% in [8]; 87.7% in test [19]; 94% in test [10]; 125% in test [12]; 75.5% in [13]. Also, the growth in test [20] was 81.9%; in test [14], 90.2%; in test [15] it was 97.6%; in test [16] it was 90.1%; in [17] it was 83.3%; in test [18] it was 85.2%.

`Cc1cn(C2CC(N=[N+]=[N-])C(COP(=O)(O)OP(=O)(O)OP(=O)(O)O)O2)c(=O)[nH]c1=O` (stereo not drawn): the growth in test [1] is 94.7%; in test [2], 115%; in test [3], 102%; in test [4], 94.1%; in [5], 82.4%; in test [6], 50.9%. The growth in test [7] was 92.9%; in [8] it was 146%; in [19], 95.2%; in [10], 114%; in test [11] it was 83.5%; in test [12], 87.9%. The growth in test [13] was 118%; in test [20], 127%; in test [14], 103%; in test [15], 80.7%; in test [16], 114%; in [17] it was 108%. Besides, in test [18], the growth was 57.7%.

Regarding `CC1(C)N=C(N)N=C(N)N1c1ccc(OCC(=O)Nc2ccccc2)c(Cl)c1`, the growth is 24% in [1]; 99.7% in test [2]; 40.2% in [3]; -3.64% (active) in test [4]; 15.3% in test [5]; 13.4% in test [6]. In addition, the growth is -7.05% (active) in test [7]; 11.2% in test [8]; 82.9% in test [9]; 39.1% in [10]; 18.5% in test [11]; 55.1% in test [12]. Further, the growth in test [13] is 68.9%; in test [14], 28%; in test [15] it was 23.5%; in test [16], 23.8%; in test [17] it was -3.5% (active); in test [18], 25.7%.

With `CC1(C)Cc2c(Br)c(Br)c(Br)c(OCC(O)CN3CCN(c4ccccn4)CC3)c2O1` (stereo not drawn), the growth in test [1] is 80.9%; in [2], 91.7%; in test [3], 57.6%; in test [4], 102%; in [5], 88%; in [6], -5.32% (active). In addition, the growth in test [7] is 60.9%; in [8], 80.4%; in test [19], 31.3%; in test [10] it was 106%; in [11] it was 36.4%; in [12] it was 88.2%. Moreover, the growth in test [13] was 57.4%; in test [20], 99.7%; in test [14], 79.1%; in test [15], 81.5%; in test [16], 95.1%; in test [17], 105%. In addition, in test [18], the growth was 99.2%.
